Experiment [1] in a line: liver-stage malaria parasite growth inhibition, primary screen, cell-based, HepG2, luciferase luminescence, HepG2 viability (AID 624349).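 Further: 100% = mean of DMSO negative control wells on the same plate.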 The note with it: P. berghei liver stage in HepG2, luciferase luminescence, concentration not given here; parasite load remaining: stronger effect = lower value; viability: measured here: HepG2 viability without parasites.
Experiment [2] deals with 6-phosphogluconate dehydrogenase, decarboxylating (Homo sapiens) (UniProt P52209). Description: 6PGD enzyme inhibitors, primary screen, biochemical, human, recombinant enzyme, NADPH absorbance (AID 1159550;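 active means at least 20% inhibition of 6-phosphogluconate dehydrogenase activity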). Particulars: recombinant 6PGD, NADPH absorbance 341 nm; at 10 µM; stronger effect = higher value.
Chain of 6-phosphogluconate dehydrogenase, decarboxylating (Homo sapiens) (P52209 whole entry, looked up): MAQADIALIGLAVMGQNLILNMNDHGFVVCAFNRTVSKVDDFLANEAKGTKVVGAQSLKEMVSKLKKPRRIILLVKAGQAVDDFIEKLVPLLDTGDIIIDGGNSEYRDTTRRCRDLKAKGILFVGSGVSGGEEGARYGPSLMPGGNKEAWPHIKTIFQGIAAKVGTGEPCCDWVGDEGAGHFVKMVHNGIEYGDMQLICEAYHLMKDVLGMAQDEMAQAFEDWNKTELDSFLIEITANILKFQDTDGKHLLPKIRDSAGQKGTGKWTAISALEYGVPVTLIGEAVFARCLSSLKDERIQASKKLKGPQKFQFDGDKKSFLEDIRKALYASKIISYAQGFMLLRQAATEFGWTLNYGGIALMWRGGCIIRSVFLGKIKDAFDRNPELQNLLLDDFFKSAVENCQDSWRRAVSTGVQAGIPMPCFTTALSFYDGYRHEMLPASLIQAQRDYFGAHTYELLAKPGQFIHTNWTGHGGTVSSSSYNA
Experiment [3] is described as follows: differential killing of epithelial or mesenchymal cells, primary screen, imaging, PC-3E GFP, TEM4-18 mCherry, co-culture (AID 1345086;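 active means compounds killing one labelled cell type while sparing the other, by normalised counts and ratio limits, not self-fluorescent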;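 on all read-outs here: cells exposed to compound for 72 h before imaging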;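 on red/green cell ratio (normalised): normalised mesenchymal count divided by normalised epithelial count so high means epithelial killing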). Particulars: imaging cell counts, at 1 µM; for red/green cell ratio (normalised): actives lie on both sides, counts scaled to control wells, 1 = unselective.
Experiment [4] can be described thus: sensitizers of A549 cells to miR-34 induction, primary screen, imaging, A549 dox-inducible miR-34, nuclei and caspase counts (AID 1347080;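 active means compounds whose cell count with miR-34 switched on is under 0.7 times the count with it off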). The note with it: A549 miR-34 inducible, Hoechst nuclei count, 48 h.
Experiment [5] deals with NAD(+) hydrolase SARM1 (Homo sapiens) (UniProt Q6SZW1). Description: SARM1 TIR NADase inhibitors, cell lysate, NAD-Glo luminescence (AID 1508614;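 active means compound whose remaining NAD level is above about 45 nM, limit read from the data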). The note with it: SAM-TIR HEK293T lysate NADase, at 1 µM, stronger effect = higher value.
Chain of NAD(+) hydrolase SARM1 (Homo sapiens) (Q6SZW1 whole entry, looked up, the tested form may be a part): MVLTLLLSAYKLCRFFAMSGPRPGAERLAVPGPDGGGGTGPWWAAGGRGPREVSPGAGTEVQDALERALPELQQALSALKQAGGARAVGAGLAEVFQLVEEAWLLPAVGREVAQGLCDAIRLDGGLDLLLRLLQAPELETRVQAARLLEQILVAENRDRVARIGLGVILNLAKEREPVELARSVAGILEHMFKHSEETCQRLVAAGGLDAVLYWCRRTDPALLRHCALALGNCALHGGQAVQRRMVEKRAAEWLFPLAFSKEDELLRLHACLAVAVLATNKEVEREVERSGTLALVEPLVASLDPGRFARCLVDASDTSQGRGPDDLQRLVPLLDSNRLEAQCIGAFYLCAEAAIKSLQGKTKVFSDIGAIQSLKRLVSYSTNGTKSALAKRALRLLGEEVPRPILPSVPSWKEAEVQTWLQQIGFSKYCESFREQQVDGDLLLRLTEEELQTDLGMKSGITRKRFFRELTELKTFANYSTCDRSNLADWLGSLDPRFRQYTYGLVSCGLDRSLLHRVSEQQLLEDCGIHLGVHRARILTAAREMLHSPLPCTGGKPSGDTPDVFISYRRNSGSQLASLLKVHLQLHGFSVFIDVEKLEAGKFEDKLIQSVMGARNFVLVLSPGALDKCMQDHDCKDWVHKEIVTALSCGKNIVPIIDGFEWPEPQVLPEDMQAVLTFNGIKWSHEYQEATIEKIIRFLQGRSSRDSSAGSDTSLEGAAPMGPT
For experiment [6], the target named is Mitogen-activated protein kinase 7 (Homo sapiens) (UniProt Q13164). Description: ERK5 transactivation activators in reporter cells, primary screen, cell-based, HTS (AID 1508626;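 active means luciferase signal above three times the same-plate solvent-only control wells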;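 further: luciferase driven by Gal4-ERK5 fusion binding five Gal4 sites before minimal TATA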). Particulars: HeLa Gal4-ERK5 transactivation, 18 h, at 5 µM, stronger effect = higher value.
Chain of Mitogen-activated protein kinase 7 (Homo sapiens) (Q13164 whole entry, looked up, the tested form may be a part): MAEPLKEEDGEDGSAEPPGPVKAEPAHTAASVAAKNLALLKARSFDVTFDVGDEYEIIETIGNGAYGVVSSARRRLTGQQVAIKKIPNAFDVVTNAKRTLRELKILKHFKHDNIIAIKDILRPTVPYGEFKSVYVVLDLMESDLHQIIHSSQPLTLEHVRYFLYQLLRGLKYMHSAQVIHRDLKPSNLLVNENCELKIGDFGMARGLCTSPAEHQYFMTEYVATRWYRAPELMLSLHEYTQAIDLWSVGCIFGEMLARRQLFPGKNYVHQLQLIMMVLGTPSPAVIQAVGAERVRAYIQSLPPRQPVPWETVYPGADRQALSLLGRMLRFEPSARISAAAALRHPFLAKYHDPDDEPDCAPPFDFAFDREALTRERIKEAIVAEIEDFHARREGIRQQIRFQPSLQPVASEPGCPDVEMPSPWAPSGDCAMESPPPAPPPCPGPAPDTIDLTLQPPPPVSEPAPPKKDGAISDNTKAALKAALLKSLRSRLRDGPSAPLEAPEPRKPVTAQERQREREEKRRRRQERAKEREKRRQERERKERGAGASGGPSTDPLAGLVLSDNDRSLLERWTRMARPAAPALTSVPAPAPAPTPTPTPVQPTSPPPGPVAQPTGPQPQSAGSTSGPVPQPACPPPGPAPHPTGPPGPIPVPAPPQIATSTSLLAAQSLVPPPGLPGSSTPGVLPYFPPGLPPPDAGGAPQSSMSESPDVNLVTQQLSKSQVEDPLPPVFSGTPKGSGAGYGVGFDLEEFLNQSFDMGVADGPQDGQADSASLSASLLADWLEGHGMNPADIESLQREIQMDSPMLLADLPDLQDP
Experiment [7] in a line: polyglutamine-triggered caspase-3 activation inhibitors, cell-based (AID 1583). The note with it: polyglutamine-induced caspase-3 activation, cell assay; stronger effect = higher value;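 tested at 10 µM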.
Experiment [8] is described as follows: suppressors of polyQ aggregation in yeast, 75Q-TubU reporter (AID 1593). Particulars: Yeast 75Q polyglutamine aggregation reporter.
A short description of experiment [9]: rescue of polyQ-huntingtin neuronal dysfunction in worms, whole organism, C. elegans mechanosensory neurons, N-terminal huntingtin (AID 1599). Particulars: touch response, stronger effect = higher value.
Experiment [10] in a line: inhibitors of mitochondrial cytochrome c release, biochemical, purified mitochondria (AID 1603).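 Further: mouse liver mitochondria challenged with calcium chloride; signal normalized to the plate average as 100%.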 The note with it: stronger effect = lower value.
The nature of experiment [11]: inhibitors of polyQ protein aggregation (AID 1604). Particulars: polyglutamine-induced protein aggregation inhibition assay; stronger effect = higher value; tested at 2.5 µM.
Experiment [12] in a line: enhancers of glutamate uptake in motor neurons, MN-1 cell line (AID 1612).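 Further: tested at 1 µM final; 0% = mean of DMSO vehicle wells on each plate; positive means more glutamate uptake than control and negative means less.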 The note with it: MN-1 motor neuron cells, stronger effect = higher value.
A short description of experiment [13]: reducers of polyQ inclusions in PC12 cells, cell-based, NGF-treated PC12, GFPQ80 (AID 1614).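 Further: lower means fewer inclusions and 0 means no inclusions at all.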 The note with it: PC12 NGF-treated GFP-polyQ80 inclusion reduction.
Experiment [14] in a line: suppressors of polyglutamine aggregation in yeast, 75Q-TubH (AID 1616). The note with it: S. cerevisiae 75Q-TubH polyglutamine aggregation suppression; stronger effect = higher value.
Experiment [15] in a line: hESC survival regulators, cell-based (AID 493140; call rule not given here;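 further: cells exposed to compounds for four days before counting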). The note with it: human embryonic stem cell survival screen; stronger effect = higher value.
Experiment [16] can be described thus: survival rescue of mitochondrial mutant cells in low glucose, primary screen, MELAS cybrids, Rieske KO mouse fibroblasts, CellTiter-Glo (AID 1508586;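 active means mean z-score across replicates of 1.96 or higher in either the MELAS or the Rieske mutant cell line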;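 further: z relative to plate mean and SD of compound and empty wells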).
Experiment [17] is described as follows: viability rescue of complex I mutant cybrids, primary screen, cell-based, galactose medium, ATP luminescence (AID 1645843;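 active means z-score of at least 1.8 in each of two replicates, scored against plate mean and spread of sample wells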;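 further: positive z means more ATP and so rescue of galactose-driven cybrid death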). The note with it: complex I mutant cybrid cells, 72 h, stronger effect = higher value.
Where [18] appears, read: measured here: epithelial PC-3E GFP cell survival.
[19] abbreviates: measured here: mesenchymal TEM4-18 mCherry cell survival.
Setting [20] is: stronger effect = lower value, cell number ratio, induced over uninduced.
Where [21] appears, read: measured here: relative caspase fold change +Dox/-Dox.
[22] abbreviates: measured here: total cells with miR-34 induction, stronger effect = lower value.
Where [23] appears, read: measured here: total cells without miR-34 induction.

The results in this text go back to PubChem BioAssay.

In general, viability refers to a read-out of living cells in per cent, often relative to untreated cells. Broadly, the inhibition is the drop in the measured response relative to a control, in per cent.

Several values for one entry are separate records, joined by “and”; a condition that tells them apart may be missing. Equal entries are not always repeated. For some of these results: Potency and affinity values are given separately. Activity calls are given as the source filed them. Unless noted, no stated cut-off is given here; in the data, active means parasite load remaining mostly below about 12% (no sharp cut-off); inactive means mostly above about 10%.

Consider `Nc1c2ccccc2nc2ccccc12` (tested in a mixture with another compound), for which the parasite load remaining in experiment [1] is 2.09% (inactive) and 61.1% (inactive). The viability in [1] was 97.8% and 80.2%. Further, the inhibition in [2] is 3.89% (inactive). Besides, the red/green cell ratio (normalised) in [3] is 0.94 (inactive). Also, the results for the normalised cell number in experiment [3] (setting [18]) and in experiment [3] (setting [19]) were 1.25 and 1.17, respectively. The values for the fold change in experiment [4] (setting [20]) and in experiment [4] (setting [21]) were 1.59 (inactive) and 1.23, respectively. In addition, the cell count is 1530 in [4] (setting [22]) and 960 in experiment [4] (setting [23]). Further, the remaining NAD in [5] was 10 nM (inactive). Besides, the luciferase signal in [6] was 80 AU (inactive).
Consider `CC[C@H]1OC(=O)C[C@@H](O)[C@H](C)[C@@H](O[C@@H]2O[C@H](C)[C@@H](O[C@H]3C[C@@](C)(O)[C@@H](O)[C@H](C)O3)[C@H](N(C)C)[C@H]2O)[C@@H](CC=O)C[C@@H](C)C(=O)/C=C/C(C)=C/[C@@H]1CO[C@@H]1O[C@H](C)[C@@H](O)[C@@H](OC)[C@H]1OC`, for which, in [1], the parasite load remaining is 131% (inactive) and 58.3% (inactive). Also, the viability in [1] is 85.6% and 145%. The inhibition in [2] is 1.55% (inactive). For the same compound, the red/green cell ratio (normalised) in experiment [3] is 1.03 (inactive). The values for the normalised cell number in [3] (setting [18]) and in experiment [3] (setting [19]) were 1.05 and 1.08, respectively. The fold change is 0.905 (inactive) in experiment [4] (setting [20]) and 5.16 in [4] (setting [21]). Further, the values for the cell count in [4] (setting [22]) and in [4] (setting [23]) were 12000 and 13200, respectively. In addition, the remaining NAD in experiment [5] is 10 nM (inactive). Moreover, in experiment [6], the luciferase signal is 16 AU (inactive).
In the case of `CC1(C)S[C@@H]2C(N3C(=O)[C@@H](c4ccccc4)NC3(C)C)C(=O)N2[C@H]1C(=O)O` (stereo partly drawn), the inhibition in experiment [7] is 4.02%; in [2] it was -0.481% (inactive). In experiment [8], this compound registered a score of 1.26. The rescue above control in [9] was -1.6. Besides, the cytochrome c release ratio in [10] was determined as 0.9. For the same compound, the inhibition of aggregation in experiment [11] was determined as 49.2%. Further, the glutamate uptake change in experiment [12] is 4.63%. Besides, the inclusion score in experiment [13] is 2. The same compound registered an aggregation suppression score in [14] of 1.31. Besides, the parasite load remaining in experiment [1] is 110% (inactive) and 71.1% (inactive). The viability in experiment [1] is 76.4% and 94.5%. For the same compound, the red/green cell ratio (normalised) in [3] was 1.14 (inactive). For the same compound, the results for the normalised cell number in [3] (setting [18]) and in experiment [3] (setting [19]) were 0.94 and 1.08, respectively. In addition, the fold change in experiment [4] (setting [20]) was 0.886 (inactive); in [4] (setting [21]) it was 0.799. The figures for the cell count in experiment [4] (setting [22]) and in [4] (setting [23]) were 11200 and 12600, respectively.
As to `NCC(O)CC(=O)O` (stereo not drawn), the inhibition in experiment [7] was 11.2%; in [2], -18.3% (inactive). The compound further returned a score in experiment [8] of 1.7. For the same compound, the rescue above control in experiment [9] is -10.6. Moreover, in [10], the cytochrome c release ratio worked out at 1.09. Moreover, in [11], the inhibition of aggregation worked out at 57.7%. In experiment [12], the glutamate uptake change was 9.66%. In addition, in experiment [13], the inclusion score was determined as 2. Also, in experiment [14], the aggregation suppression score was determined as 1.63. Further, the parasite load remaining in [1] was 157% (inactive). The viability in [1] stood at 91.4%. Moreover, in [3], the red/green cell ratio (normalised) was 0.75 (inactive). The normalised cell number in [3] (setting [18]) worked out at 1.28; in experiment [3] (setting [19]), 0.96. Further, in experiment [5], the remaining NAD was 10 nM (inactive). The luciferase signal in experiment [6] was 44 AU (inactive).
In the case of `COc1cc2cc3c4cc(OC)c(OC)cc4cc[n+]3c(C)c2cc1OC`, the survival in [15] is 0.333 (inactive). In experiment [1], the parasite load remaining is 91.2% (inactive) and 45.3% (inactive) and 68.5% (inactive). For the same compound, the viability in experiment [1] is 98.6% and 66.5% and 73.3%. Further, the inhibition in experiment [2] is 13.7% (inactive). The red/green cell ratio (normalised) in experiment [3] was 0.8 (inactive). For the same compound, the results for the normalised cell number in [3] (setting [18]) and in experiment [3] (setting [19]) were 1 and 0.8, respectively. The values for the fold change in [4] (setting [20]) and in [4] (setting [21]) were 0.879 (inactive) and 1.23, respectively. In addition, the cell count was determined as 8980 in experiment [4] (setting [22]) and 10200 in experiment [4] (setting [23]). In [6], the luciferase signal was 72 AU (inactive).
Take `CCCCN1CCCCC1C(=O)Nc1c(C)cccc1C` (stereo not drawn): the inhibition was 17% in [7] and 3.83% (inactive) in experiment [2]. In experiment [8], this compound came in with a score of 1.42. In experiment [9], the rescue above control is -7.52. Besides, in [10], the cytochrome c release ratio came out at 0.81. The inhibition of aggregation in [11] was -27.4%. Also, in experiment [12], the glutamate uptake change was found to be 1.83%. In experiment [13], this compound came in with an inclusion score of 2. The aggregation suppression score in [14] turned out to be 1.3. Besides, the survival in [15] is 10.1 (inactive). Besides, the red/green cell ratio (normalised) in [3] is 1.17 (inactive). Besides, the normalised cell number is 1.13 in experiment [3] (setting [18]) and 1.33 in experiment [3] (setting [19]). The z-score in experiment [16] (MELAS cybrid survival, CellTiter-Glo 48 h, stronger effect = higher value) is -0.429 (inactive) and 0.622 (inactive) and -0.162 (inactive); in experiment [16] (Rieske KO mouse fibroblast survival, CellTiter-Glo 72 h), -0.124 and 0.613 and -0.528; in experiment [17], 0.545 (inactive). The remaining NAD in [5] was 10 nM (inactive). The luciferase signal in [6] was 68 AU (inactive).
